A selection: hits, their analogues and other compounds. The true share with any hit is near 17%.
TDP1 block – inhibitors of human tyrosyl-DNA phosphodiesterase TDP1; Q9NUW8; recombinant TDP1, AlphaScreen DNA substrate cleavage; Potency, µM (series often up to 130 µM), hits mostly inhibitors; 350,000 compounds, 0.28% hits; note: nearly all actives have a fitted effect of over 40% in size
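Steps: enzyme plus compound, 15 min RT; add biotin/phosphotyrosine-FITC oligonucleotide (15 nM final), react 5 min; add donor/acceptor beads (10 ug/ml final), 10 min; read AlphaScreen. Tdp1 at 1 nM final.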
DT40 TDP1 CPT – growth inhibition of DT40 Tdp1-/-;hTDP1 cells with camptothecin (screen for TDP1 inhibitors); 420,000 compounds, 12% hits; chicken DT40 Tdp1-/-;hTDP1 cells + 20 nM CPT, ATP luminescence, 48 h; AID 686979; Potency, µM (top dose mostly 46.2 µM), hits mostly inhibitors; note: nearly all actives have a fitted effect of over 55% in size
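Chicken DT40 Tdp1-/- cells complemented with human TDP1, 400 cells/well, exposed to compounds plus 20 nM camptothecin for at least 48 h at 37 C; viability read as ATP content by CellTiter-Glo luminescence.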
ClpP mod – qHTS Assay for Activators of ClpP. ATP-dependent Clp protease proteolytic subunit (Bacillus subtilis (strain 168)), P80244. purified B. subtilis ClpP, FRET peptide cleavage, 20 min. Potency, µM (titrated, usually from 57.5 µM). 340,000 compounds, 1.9% hits. AID 651965, 2013; active = well fitted falling curve with a large enough effect; inconclusive = small, poorly fitted or top-dose-only effect; inactive = no such curve, though single readings can be large or run the other way; note: the source files actives as falling curves though it sought activators and does not explain the sign; nearly all actives have a fitted effect of over 65% in size
Target sequence (P80244 whole entry, looked up): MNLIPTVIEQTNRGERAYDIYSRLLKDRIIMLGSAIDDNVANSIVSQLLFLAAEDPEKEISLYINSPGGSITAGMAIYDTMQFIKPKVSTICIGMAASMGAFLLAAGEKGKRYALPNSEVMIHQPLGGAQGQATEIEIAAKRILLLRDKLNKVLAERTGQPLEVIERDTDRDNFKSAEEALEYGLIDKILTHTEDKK
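Buffer: 100 mM Tris/HCl pH8, 100 mM KCl, 0.05% low protease BSA, 2.5% glycerol, 0.01% Tween-20. ClpP 10 microg/mL final; 20 min RT; delta FRET normalized to ADEP and DMSO controls.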
DT40 TDP1 no CPT – qHTS for Inhibitors of human tyrosyl-DNA phosphodiesterase 1 (TDP1): qHTS in cells in absence of CPT; AID 686978, 2013; Potency, µM (series often up to 46.2 µM), actives largely listed as inhibitors; DT40 Tdp1-/- hTDP1 cells, no CPT, ATP luminescence, 48 h; 420,000 compounds, 15% hits; note: nearly all actives have a fitted effect of over 55% in size
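A cellular qHTS used chicken DT40 cells lacking endogenous Tdp1 but carrying stably transfected human TDP1. Compounds were applied without camptothecin, and cell growth kinetics were judged by ATP-dependent luminescence after ≥48 hr.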
Of the large screens only hits and unclear results are named; the others gave an inactive call. Unless noted, calls come from the whole dose curve; as a rule, active = well fitted curve in the direction sought with a large enough effect; inconclusive = small, poorly fitted or top-dose-only effect, or another doubt; inactive = no such curve, though single readings can be large; an effect the other way counts as inactive or inconclusive.

CCN(CC)c1ccc2cc(-c3nc4ccccc4n3C)c(=O)oc2c1	DT40 TDP1 CPT 0.651µM, DT40 TDP1 no CPT 1.16µM
COc1cccc(-c2nc(NC3CCCC3)c3ccccc3n2)c1O	DT40 TDP1 CPT inconclusive, DT40 TDP1 no CPT 18µM (no result: TDP1 block)
O=[N+]([O-])c1cc(S(=O)(=O)Nc2ccccc2)ccc1NCc1ccccc1	none
CC(=O)N1N=C(c2ccc(NS(=O)(=O)c3ccccc3)cc2)CC1c1ccco1 (centres undefined)	DT40 TDP1 CPT 2.6µM, DT40 TDP1 no CPT 2.3µM
CCc1nnc(NC(=O)CSc2nc(-c3ccccc3)cc(-c3ccc(F)cc3)c2C#N)s1	DT40 TDP1 CPT 9.2µM, DT40 TDP1 no CPT inconclusive
Cn1nccc1C(=O)Oc1ccc(/C=N/NC(=O)c2ccccc2O)cc1	none (no result: ClpP mod)
COc1cc(NC(=O)c2ccc(Cl)cc2)c(OC)cc1NC(=O)CN1CCOCC1	DT40 TDP1 CPT inconclusive, DT40 TDP1 no CPT inconclusive
COc1ccccc1NC1=C(N2CCCCC2)C(=O)c2ccccc2C1=O	DT40 TDP1 CPT 2.1µM, DT40 TDP1 no CPT 1.8µM
COc1ccc(NC(=S)NC(=O)CC(C)C)c(OC)c1	none (no result: ClpP mod)
COCCCNC(=O)CCC(=O)N1Cc2cccc(OC)c2Oc2ncccc21	none
Cc1ccc(C[n+]2ccccc2)cc1	DT40 TDP1 CPT 8.2µM, DT40 TDP1 no CPT 9.2µM
CN(c1ccc(C(=O)N2CCN(c3ccc(F)cc3)CC2)cc1)S(C)(=O)=O	DT40 TDP1 CPT 13µM, DT40 TDP1 no CPT inconclusive
CCC(C)Oc1nc(C)cc(C)c1S(=O)(=O)c1ccccc1C (centres undefined)	DT40 TDP1 CPT inconclusive, ClpP mod inconclusive, DT40 TDP1 no CPT 16µM
COc1ccc(CNC(=O)[C@H](C)N2C(=O)N3CCc4c([nH]c5ccc(OC)cc45)[C@@]3(C)C2=O)cc1	DT40 TDP1 CPT inconclusive, DT40 TDP1 no CPT inconclusive (no result: TDP1 block)
CCOC(=O)C(C)Oc1ccc2c(CC)cc(=O)oc2c1C (centres undefined)	ClpP mod 17.8µM
CN(C)CCNC(=O)/C(=C/c1ccc(-c2ccc(Cl)cc2Cl)o1)NC(=O)c1ccccc1	DT40 TDP1 CPT inconclusive, DT40 TDP1 no CPT inconclusive
Cc1ccc(C)c(NC(=S)N2CCC(NC(=O)c3ccccc3)CC2)c1	DT40 TDP1 no CPT inconclusive (no result: ClpP mod)
Cc1ccc(-n2c(C)cc(/C([O-])=C(/C(=S)Nc3ccc(F)c(Cl)c3)[n+]3ccccc3)c2C)cc1	DT40 TDP1 CPT 23µM, DT40 TDP1 no CPT 23µM
Cc1cc(N2CCCCC2C)nc(-c2ccccc2O)n1 (centres undefined)	DT40 TDP1 CPT 23µM, DT40 TDP1 no CPT 21µM (no result: ClpP mod)
Cc1ccc(NC(=O)c2ccccc2)cc1	none
CCOC(=O)C1CCCN(c2cc(C)nc3c(-c4ccccc4OC)c(C)nn23)C1 (centres undefined)	DT40 TDP1 CPT 13µM, DT40 TDP1 no CPT inconclusive
CC(NC(=O)c1ccc(Br)cc1)c1ccc2c(c1)CCCC2 (centres undefined)	DT40 TDP1 CPT inconclusive, DT40 TDP1 no CPT inconclusive
O=C(Cn1nnc(-c2cccc(C(F)(F)F)c2)n1)NCc1ccc(F)cc1	none
O=C(c1ccc(-c2cccc(C(F)(F)F)c2)o1)N1CCCCCCC1	DT40 TDP1 CPT inconclusive (no result: TDP1 block)
O=Cc1ccc(OC(=O)c2cc(Cl)nc3ccccc23)cc1	DT40 TDP1 CPT inconclusive, DT40 TDP1 no CPT 21µM (no result: ClpP mod)
CC1(C(=O)NCc2cccc3ccccc23)CCN1Cc1ccccc1OC(F)F (centres undefined)	DT40 TDP1 CPT 20.6µM, DT40 TDP1 no CPT 14.6µM (no result: TDP1 block)
CC1CCN(S(=O)(=O)c2cc(C(=O)N3CCN(c4ccccc4)CC3)ccc2Br)CC1	DT40 TDP1 CPT 23.1µM, DT40 TDP1 no CPT 14.6µM (no result: TDP1 block)
COc1ccc(CNC(=O)c2ccc3c(c2)CCN3S(=O)(=O)c2ccccc2)cc1	DT40 TDP1 CPT 11.6µM, DT40 TDP1 no CPT 18.4µM
COCCNc1nc(Oc2ccc(Cl)c(Cl)c2)c2sccc2n1	DT40 TDP1 CPT inconclusive (no result: TDP1 block)
Cc1ccc(NS(=O)(=O)c2c(C)[nH]c(C)c2C(=O)N2CCCCC2)cc1F	DT40 TDP1 CPT inconclusive
CCCc1ccc(-c2cc(C(=O)NCCc3ccc(S(N)(=O)=O)cc3)c3ccccc3n2)cc1	DT40 TDP1 CPT 14.6µM, ClpP mod 31.6µM, DT40 TDP1 no CPT 11.6µM
Cc1cc(CNC(=O)c2ccc3nc(Cc4ccccc4F)oc3c2)nn1C	DT40 TDP1 CPT inconclusive, DT40 TDP1 no CPT inconclusive
Cc1cc(Nc2ccccc2)nc(N2CCN(C(=O)c3ccc4c(c3)OCO4)CC2)n1	DT40 TDP1 CPT inconclusive, DT40 TDP1 no CPT inconclusive (no result: TDP1 block)

Screening data as filed in PubChem BioAssay.
